About 83,000 compounds went through this panel and 20% of them were active in at least one assay; those are over-represented in the sample as a whole.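 Interpretation: 100, growth as untreated; towards 0, rising growth inhibition; 0, no net growth; 0 to -100, cell death. Compounds scoring below 10 were considered active.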 A number with no mark means an inactive call. Calls of active or inactive are those of the source.
Columns and labels:
Assay in all cases: NCI-60 one-dose screen, 48 h (100 = growth as untreated, 0 = no growth, -100 = all killed)
NCI-H23 lung = details: 10 µM unless noted
NCI-H226 lung = details: 10 µM unless noted
NCI-H322M lung = details: 10 µM unless noted
HOP-62 NSCLC = details: 10 µM unless noted
NCI-H460 lung = details: 10 µM unless noted
HOP-92 NSCLC = details: 10 µM unless noted
NCI-H522 lung = details: 10 µM unless noted
A549/ATCC NSCLC = details: 10 µM unless noted
786-0 renal = details: 10 µM unless noted
COLO 205 colon = details: 10 µM unless noted
DU-145 prostate = details: 10 µM unless noted
K-562 leukemia = details: 10 µM unless noted
MALME-3M melanoma = details: 10 µM unless noted
MDA-MB-231 breast = details: 10 µM unless noted
RXF 393 renal = details: 10 µM unless noted
SF-268 CNS = details: 10 µM unless noted
SF-295 CNS = details: 10 µM unless noted
SF-539 CNS = details: 10 µM unless noted
UACC-257 melanoma = details: 10 µM
M14 melanoma = details: 10 µM unless noted

Structure (SMILES)	growth (NCI-H23 lung)	growth (NCI-H226 lung)	growth (NCI-H322M lung)	growth (HOP-62 NSCLC)	growth (NCI-H460 lung)	growth (HOP-92 NSCLC)	growth (NCI-H522 lung)	growth (A549/ATCC NSCLC)	growth (786-0 renal)	growth (COLO 205 colon)	growth (DU-145 prostate)	growth (K-562 leukemia)	growth (MALME-3M melanoma)	growth (MDA-MB-231 breast)	growth (RXF 393 renal)	growth (SF-268 CNS)	growth (SF-295 CNS)	growth (SF-539 CNS)	growth (UACC-257 melanoma)	growth (M14 melanoma)
COc1cc(NCCCN=C(N)NC(N)=NC(C)C)c2ncccc2c1	34.7%	92%	52%	96.2%	91.9%	36.9%	-13.1% (active)	78.6%	98.8%	-1.53% (active)	106%	44.6%	-24.2% (active)	64.9%	94.8%	44.1%	87.5%	21.7%	45.1%	65.3%
CCN(CC)CCCC(C)N=c1cc(Nc2cc(=NC(C)CCCN(CC)CC)c3cc(OC)ccc3o2)oc2ccc(OC)cc12 (stereo not given)	-43.3% (active)	2.33% (active)	-38.4% (active)	-41.6% (active)	-38.7% (active)	-29.9% (active)	-78.6% (active)	-48.6% (active)	-7.34% (active)	-96.2% (active)	2.37% (active)	-38.4% (active)	-80.1% (active)	-51.7% (active)	-68.4% (active)	-32.1% (active)	-9.83% (active)	-90.2% (active)	-79.1% (active)	-87.9% (active)
O=C(CN1CCN(c2cc3c(cc2F)c(=O)c(C(=O)O)cn3C2CC2)CC1)Nc1ccc(C(=O)/C=C/c2ccc(Cl)cc2)cc1	105%	92.5%	111%	107%	112%	95.8%	47.7%	97.6%	88.9%	112%	120%	104%	100%	115%	94.1%	121%	82.1%	99.5%	103%	96.3%
Cc1ccc(S(=O)(=O)NCCCNc2nccc(-c3c(-c4ccccc4)nc4sccn34)n2)cc1	76.2%	49.4%	78.4%	124%	52%	93.8%	54.1%	58.4%	38.7%	46.6%	26.2%	15.9%	99.3%	18.3%	65%	38.6%	65.2%	82.5%	106%	30.5%
Clc1cccc(Cl)c1Cn1c(-c2cncs2)nc2ccccc21	71%	88.6%	87.5%	97%	101%	71%	76.6%	73.1%	87.6%	99.5%	110%	35.3%	81%	82.5%	95%	98.2%	65.4%	96.8%	76.6%	89.5%
CN(C)c1ncc(-c2ccc(C(F)(F)F)cc2)c(NC2CCCCCC2)n1	58.5%	61.9%	95.4%	88.2%	55.4%	-1.97% (active)	43.6%	57.5%	67.2%	50%	84.9%	28.2%	5.4% (active)	83.4%	78.8%	80.8%	32.7%	97.3%	38.1%	44.5%
CN1C(=O)[C@H]2c3c1cccc3[C@@]13NC(=O)O[C@H]1[C@H](CCC3(C)C)C2(C)C	103%	95.2%	108%	96%	105%	81.9%	92.6%	93.7%	96.6%	107%	106%	82.6%	110%	88.6%	101%	95.2%	75%	98%	104%	108%
COc1cc(OC)c(C(=O)/C=C/c2ccc(C#N)cc2)c(OC)c1	20.1%	28.9%	17.3%	13.6%	-3.34% (active)	12.8%	-5.25% (active)	7.11% (active)	10.6%	9.97% (active)	18.3%	9.68% (active)	44.2%	22.2%	15.9%	21%	8.32% (active)	2.95% (active)	30.8%	1.79% (active)
CC(C)C[C@H](NC(=O)[C@@H](Cc1ccccc1)n1ccc(Nc2ccccc2)cc1=O)B(O)O	6.41% (active)	-72% (active)	43.5%	-21.6% (active)	8.89% (active)	-31.4% (active)	-53.7% (active)	17%	17.2%	13.8%	35.3%	3.2% (active)	-39.1% (active)	-24.8% (active)	-80.2% (active)	-31.6% (active)	-20.6% (active)	-17.7% (active)	-36.6% (active)	9.32% (active)
COC12CC(=O)C(C(C)=O)=C(O)C1(C)c1c(O)c(C)c(O)c(C(C)=O)c1O2 (stereo not given)	50.5%	81.2%	71.4%	86%	55.1%	46%	70.1%	64.8%	60.8%	99.8%	90.2%	70.4%	90.7%	92.7%	90.3%	78.4%	13.3%	78.5%	90.7%	66.7%
COC1=CC(c2ccc[nH]2)=N/C1=C\c1[nH]c(C)c(C(=O)CCCCC(=O)Oc2ccc3c(c2)CCC2C3CC[C@]3(C)[C@@H](O)CC[C@@H]23)c1C (stereo not given in full)	73.3%	61.5%	62.9%	68.4%	29.6%	30.4%	12.9%	52.6%	66.1%	94.6%	30.6%	13.6%	80.1%	10.9%	62.4%	44.6%	80.8%	65.9%	103%	60%
CCC1=C[C@@H]2CN(C1)Cc1c([nH]c3ccccc13)[C@@](C(=O)OC)(c1cc3c(cc1OC)N(C=O)[C@H]1[C@@](O)(C(=O)OC)[C@H](OC(C)=O)[C@]4(CC)[C@@H]5C[C@@H]5CN5CC[C@]31[C@@H]54)C2	15.7%	35.4%	48.8%	34%	6.63% (active)	-16.4% (active)	-0.697% (active)	11%	25.8%	-78.5% (active)	-9.76% (active)	9.35% (active)	40.4%	-24% (active)	40.7%	16.1%	-32.8% (active)	-18.1% (active)	52.5%	3.92% (active)

Source: PubChem BioAssay (NCI)
